# Data reported in PubChem BioAssay (NCATS).
# Inconclusive results are not listed. Entries that show only a call come without a potency. Activity calls are given as the source filed them. Unless noted, the call rests on the fitted dose curve; in most records, active means well fitted curve in the direction sought with a large enough effect; inconclusive means small, poorly fitted or top-dose-only effect, or another doubt; inactive means no such curve, though single readings can be large; an effect the other way counts as inactive or inconclusive.
# Experiments:
# [1] = qHTS for Inhibitors of Plasmodium falciparum (DD2) proliferation (AID 504314);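 further: parasite DNA measured by SYBR Green fluorescence after red cell lysis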; details: P. falciparum Dd2 in erythrocytes, SYBR Green growth, 72 h; series mostly up to 6.11 µM
# Procedure, shortened: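 SYBR Green growth assay: 72 h compound exposure of infected red cells (2.5% hematocrit, 0.3% parasitemia), then lysis and overnight dye staining, fluorescence 485/535 nm. Values scaled between DMSO and 0.29 uM artemisinin controls.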
# [2] = qHTS for Inhibitors of Plasmodium falciparum (GB4) proliferation (AID 504315); further: nearly all actives have a fitted effect of over 50% in size; details: P. falciparum GB4 in erythrocytes, SYBR Green DNA, 72 h; series mostly up to 6.7 µM
# Procedure, shortened: (§1)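 Parasite growth measured as SYBR Green DNA fluorescence (ex 485, em 535 nm) after overnight lysis following 72 h culture at 37 °C, 0.3% parasitemia, 2.5% hematocrit. Values normalized against DMSO and 0.29 uM artemisinin controls, with plate-stack correction.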
# [3] = qHTS for Inhibitors of Plasmodium falciparum (HB3) proliferation (AID 504318); further: nearly all actives have a fitted effect of over 60% in size; details: P. falciparum HB3 in erythrocytes, SYBR Green DNA, 72 h; series mostly up to 7.21 µM
# Procedure, shortened: as §1
# [4] = qHTS for Inhibitors of Plasmodium falciparum (CP250) proliferation (AID 504320); details: P. falciparum CP250 in erythrocytes, SYBR Green DNA, 72 h; series mostly up to 6.7 µM
# Procedure, shortened: as §1
# [5] = target: Atrial natriuretic peptide receptor 1 (Homo sapiens) (UniProt P16066); assay: Natriuretic polypeptide receptor (hNpr1) antagonism - Pilot CMLD screen (AID 1347052; calls by dose curve;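 further: cGMP level read as GloSensor luciferase luminescence after agonist stimulation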; further: potency means the concentration at half of the fitted maximal effect); details: HEK293 hNpr1 GloSensor cGMP luminescence, ANP-stimulated; series mostly up to 9.22 µM
# Atrial natriuretic peptide receptor 1 (Homo sapiens), sequence (P16066 whole entry, looked up): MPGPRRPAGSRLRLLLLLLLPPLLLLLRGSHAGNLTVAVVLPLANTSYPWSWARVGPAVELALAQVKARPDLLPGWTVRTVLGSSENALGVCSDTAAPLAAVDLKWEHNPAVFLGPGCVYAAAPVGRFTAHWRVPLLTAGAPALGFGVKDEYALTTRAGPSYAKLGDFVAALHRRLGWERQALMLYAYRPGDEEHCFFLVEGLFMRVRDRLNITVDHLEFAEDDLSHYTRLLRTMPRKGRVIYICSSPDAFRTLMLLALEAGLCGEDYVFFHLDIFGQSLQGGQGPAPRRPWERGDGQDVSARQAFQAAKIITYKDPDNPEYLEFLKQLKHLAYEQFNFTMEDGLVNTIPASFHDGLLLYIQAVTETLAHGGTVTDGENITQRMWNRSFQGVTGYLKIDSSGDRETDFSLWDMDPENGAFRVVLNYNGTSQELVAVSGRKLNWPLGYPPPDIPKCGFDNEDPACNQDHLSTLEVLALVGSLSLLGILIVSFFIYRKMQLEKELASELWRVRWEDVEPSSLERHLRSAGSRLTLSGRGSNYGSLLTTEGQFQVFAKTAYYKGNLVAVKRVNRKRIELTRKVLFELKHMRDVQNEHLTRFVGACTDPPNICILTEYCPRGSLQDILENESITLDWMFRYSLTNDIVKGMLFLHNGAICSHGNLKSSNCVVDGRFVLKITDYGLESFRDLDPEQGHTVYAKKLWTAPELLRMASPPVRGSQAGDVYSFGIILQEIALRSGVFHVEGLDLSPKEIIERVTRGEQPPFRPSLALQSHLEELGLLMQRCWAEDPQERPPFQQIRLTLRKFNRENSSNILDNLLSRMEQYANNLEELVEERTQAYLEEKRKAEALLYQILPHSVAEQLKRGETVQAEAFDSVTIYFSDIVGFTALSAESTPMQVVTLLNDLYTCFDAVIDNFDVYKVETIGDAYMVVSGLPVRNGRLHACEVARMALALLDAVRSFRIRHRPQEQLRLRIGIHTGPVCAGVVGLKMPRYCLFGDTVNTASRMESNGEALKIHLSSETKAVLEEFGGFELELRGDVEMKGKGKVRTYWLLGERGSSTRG
Structure (SMILES),Potency [1],Potency [2],Potency [3],Potency [4],Potency [5]
C=CC(=O)N1C(=O)c2ccccc2S1(=O)=O,inactive,inactive,inactive,inactive,2990 nM (active)
CC=C[C@@H]1Oc2ccc(OC)cc2N2C(=O)[C@H](C)[C@@H](OCOC)[C@H]12,inactive,inactive,inactive,inactive,inactive
C=CCN1c2ccccc2[C@]23CCC(=O)N(Cc4ccco4)C2=NC(C(=O)OC)=C(C(=O)OC)[C@H]13,inactive,inactive,inactive,inactive,inactive
CC1(OC(=O)C2CCCC2)C(=O)C=C2C=C(c3ccsc3)N(CCc3ccccn3)C=C2C1=O (stereo not given),inactive,inactive,inactive,inactive,inactive
CC(C)CON=C1C[C@@H](O)[C@@H](O)[C@@H]2[C@H]3C(=O)N(Cc4ccc5c(c4)OCO5)C(=O)[C@@H]3CC[C@H]12,inactive,inactive,inactive,inactive,inactive
COc1ccc(-c2nc3c(c4c2C[C@H](c2ccccc2)OC4)CN(C(=O)C2CC2)CC3)c(C)c1,inactive,inactive,inactive,inactive,inactive
CC(C)=CCN1C(=O)C2(CC(C)=C[C@@H](C)O2)c2c(Br)cccc21 (stereo not given in full),inactive,inactive,inactive,inactive,inactive
COC(=O)N[C@@H](c1ccccc1)[C@]1(C(C)=O)CCCC1=O,inactive,inactive,inactive,inactive,inactive
COc1ccc2c(c1)O[C@@H](c1cccc(C(F)(F)F)c1)[C@H](OC(=O)Nc1ccc(OC(F)F)cc1)C2=O,inactive,inactive,inactive,inactive,inactive
CCN1C(=O)NC(c2cccc(F)c2)C(C(C)=O)=C1C (stereo not given),inactive,inactive,inactive,inactive,inactive
C=C1CN2C(=NC(c3ccccc3)C(C(=O)OC)=C2C)O1 (stereo not given),inactive,inactive,inactive,inactive,inactive
CC(CCC(=O)OC[C@H]1O[C@H](C#Cc2ccccc2)C=C[C@H]1Oc1ccc(C)cc1)=NO[C@@H](C)CN1CCCCc2nc(C)c(C)cc21,inactive,inactive,inactive,inactive,inactive
COc1cc2c(cc1OC)[C@@H]1O[C@](c3ccsc3)(C2)OC2=C1C(=O)OC1(CCCCC1)C2,inactive,inactive,inactive,inactive,inactive
COC[C@H]1O[C@H](c2ccccc2)C=C[C@H]1OCC=C(C)C,inactive,inactive,inactive,inactive,inactive
